Test results: the supplement of paper PMC9948646

tested on: gramicidin D channels in DC22:1PC lipid vesicles (bilayer-modifying potency); assay: initial Tl+ fluorescence quench rate relative to no-drug control (NormRate, gramicidin monomer-dimer shift) (ratio (fold of control)); higher = stronger bilayer-modifying effect (equilibrium shifted toward conducting dimers), active = 1.5 or more; conditions: 10 µM; lipid concentration 50 µM; temperature: 25 °C
Method: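 Stopped-flow fluorescence quench assay: ANTS-loaded DC22:1PC large unilamellar vesicles doped with gramicidin D (1:2000), 50 µM lipid, equilibrated 10 min with 10 µM drug (0.1% DMSO), mixed with Tl+ quench buffer at 25°C. Initial quench rate (Tl+ influx) was fitted with a modified stretched exponential and normalised to the no-drug control rate (NormRate); duplicates from two independent LUV preparations (triplicates for 7 drugs).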

Initial Tl+ fluorescence quench rate, active:
COC(=O)c1cccc2oc(-c3cccc(OC)c3NC(=O)c3cc(-c4ccccc4)on3)nc12 1.76
O=C1[C@@H](Oc2ccccc2)[C@@H](c2ccc(Cl)cc2)N1CCn1cnc2c(NCc3ccccc3)ncnc21 2.02
CS(=O)(=O)c1ccc(C(=O)N(C[C@H]2CCCO2)c2nc3ccccc3s2)cc1[N+](=O)[O-] 2.09
c1ccc(Oc2ccc(-c3cc(CN4CCOCC4)[nH]n3)cc2)cc1 1.7
CN(C)c1cc(NC(=O)Nc2ccccc2)c2ccccc2n1 1.74
COc1ccc(C2=NN(C3CCCCCC3)C(=O)C2(C)C)cc1OCCCCOc1ccc(-c2nn[nH]n2)cc1 9.05
O=C(OCc1ccccc1)N1CCC(c2cc(-c3ccncc3)c(-c3ccc(F)cc3)[nH]2)CC1 2.36
CC(C)n1nc(-c2cc3c(Cl)cccc3[nH]2)c2c(N)ncnc21 3.74
Cc1cc2nc(NC(=O)C(C)(C)C)nc(Cl)c2n1Cc1ccc(Cl)cc1 1.77
CCCn1nnc(NC(=O)COc2ccc(C3CCCCC3)cc2)n1 2.51
O[C@@H](c1cc(C(F)(F)F)nc2c(C(F)(F)F)cccc12)[C@H]1CCCCN1 2.24
COc1ccc(C2=NN(C3CCCCCC3)C(=O)[C@@H]3CC=CC[C@H]23)cc1OCCCCOc1ccc(-c2nn[nH]n2)cc1 8.03
COc1cc(OC)cc(C(=O)NC[C@@H]2Cc3cc(Cl)cc(-c4ccncc4)c3O2)c1 2.47

Initial Tl+ fluorescence quench rate, inactive:
COc1cccc(CC(=O)N2CCC(n3c(C)nc4ccc(F)cc43)CC2)c1 1.15
CCc1ccccc1-n1c(C)cn2c3c(=O)n([C@@H](C(=O)OC)C(C)C)c(=O)n(C)c3nc12 1.2
COc1cccc(-n2nnnc2S(=O)(=O)Cc2ccccc2)c1 1.07
c1cc(C2=NCCN2)cc(-c2cc(-c3ccc(C4=NCCN4)cc3)no2)c1 1.17
CCCCN(CCCC)c1c(C#N)cc(S(=O)(=O)Nc2ccccc2)cc1C#N 1.1
NC(=O)c1cc(-c2ccsc2)ccc1OCCOc1ccccc1 1.14
Cn1c(=O)c2c(S(C)(=O)=O)snc2n(C)c1=O 1.19
CO[C@@H](C(=O)N1Cc2[nH]nc(NC(=O)c3ccc(N4CCN(C)CC4)cc3)c2C1)c1ccccc1 1.2
COc1cccc(OCC(=O)c2ccc(Br)cc2)c1 1.06
COC[C@H](C)NC(=O)CSc1ncnc2sc(-c3ccccc3)cc12 1.33
N#Cc1nc(-c2ccccc2F)oc1NCCc1ccccc1 1.04
FC(F)(F)c1cc(NCCc2ccccc2)nc(-c2ccccn2)n1 1.31
O=C(c1ccc(F)cc1)N(CCNc1ccccc1)c1ccccc1 1.36
Nc1nc(N)c2c3c(sc2n1)CN(Cc1ccccc1)CC3 1.04
CCCNC(=O)N1CCC2(CC1)CC(=O)c1cc(C)ccc1O2 1.15
NCC(=O)N1CCn2c(nc(-c3ccccc3)c2Nc2ccc3c(c2)OCO3)C1 1.36
COc1cccc(-n2nnnc2S(C)(=O)=O)c1 1.06
Cc1cc(C(=O)Nc2cnn(Cc3ccc(Cl)cc3Cl)c2)no1 1.1
CNC(=O)[C@H]1Cc2ccccc2N1C(=O)Cc1ccc(F)cc1 1.04
Cc1nc(-c2cccc(NCc3ccccc3)c2)[nH]c1C 1.24
Nc1cccnc1Nc1ccc(Cl)cc1 1.05
Cc1cc(NCC(C)C)c2n[nH]c(-c3ccccc3)c2n1 1.11
COc1cc(C(F)(F)F)nc2ccc(C)c(N)c12 1.03
N[C@H](CC(=O)c1ccc(Cl)cc1Cl)C(Cl)(Cl)Cl 1.12
CCCCc1ccc(NC(=O)Nc2ccc(O[C@H]3CCCC[C@@H]3N(C)c3ccccc3)c(F)c2)cc1 1.35
